HP1b binding inh – HTS for Inhibitors of HP1-beta Chromodomain Interactions with Methylated Histone Tails | AID 540317, 2011 | Chromobox protein homolog 1 (Homo sapiens), P83916 | AlphaScreen HP1-beta / biotin-H3K9me3 peptide binding | Potency, µM (highest dose often 114 µM), for inactives: at the top dose activity change, negative = inhibition, actives largely listed as inhibitors | 390,000 compounds, 0.56% hits; also: nearly all actives have a fitted effect of over 70% in size
Target sequence (P83916 whole entry, looked up): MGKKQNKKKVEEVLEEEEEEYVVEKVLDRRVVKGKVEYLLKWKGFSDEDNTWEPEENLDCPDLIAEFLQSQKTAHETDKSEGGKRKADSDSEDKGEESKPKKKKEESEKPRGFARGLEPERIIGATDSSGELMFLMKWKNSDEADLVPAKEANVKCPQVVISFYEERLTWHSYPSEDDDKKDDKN
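HP1-beta protein (50 nM final) preincubated 30 min at room temperature with biotinylated H3(1-18)K9me3 peptide (50 nM) in PBS pH 7.4, 0.01% Tween-20, then compound added for 30 min. AlphaScreen streptavidin donor/nickel chelate acceptor beads (10 ug/mL final), 30 min dark, luminescence read.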
JMJD2A Tudor inh – qHTS Assay for Inhibitors of JMJD2A-Tudor Domain. 390,000 compounds, 4.4% hits. AlphaScreen JMJD2A-Tudor / H3K4me3 peptide binding. Potency, µM (top dose mostly 114 µM), for the others: at the top dose activity change, negative = inhibition, most hits filed as inhibitors; also: % is scaled to controls: 0 for no effect and ±100 for the full control effect; nearly all actives have a fitted effect of over 50% in size
Sfp PPTase inh – qHTS Assay for Inhibitors of Bacillus subtilis Sfp phosphopantetheinyl transferase (PPTase). Biochemical Sfp PPTase activity, qHTS. AID 1490, 2009. 310,000 compounds, 3.5% hits. Potency, µM, for the others: largest response in the series, negative = inhibition, usual class: inhibitors. 4'-phosphopantetheinyl transferase ffp (Bacillus subtilis), Q9F4F7;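 also: the enzyme is Sfp with the accession as filed and its product quenches rhodamine fluorescence; 0% = enzyme reaction without inhibitor and -100% = no enzyme wells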
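Reaction rates are the 30-min fluorescence difference (ex 525, em 598 nm) in wells containing 15 nM Sfp, 5 uM rhodamine-CoA and 12.5 uM BHQ-2-YbbR at pH 7.6 with 10 mM MgCl2.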
G9a block – qHTS Assay for Inhibitors of Histone Lysine Methyltransferase G9a | Histone-lysine N-methyltransferase EHMT2 (Homo sapiens), Q96KQ7 | G9a H3K9 monomethylation, AlphaScreen, 2 h | Potency, µM (titrated, usually from 102 µM), without a hit: at the top dose activity, negative = inhibition, most hits filed as inhibitors | 350,000 compounds, 8.8% hits | AID 504332, 2011; also: % is scaled to controls: 0 for no effect and ±100 for the full control effect; nearly all actives have a fitted effect of over 75% in size
Target sequence (Q96KQ7 913-1193 limits assumed): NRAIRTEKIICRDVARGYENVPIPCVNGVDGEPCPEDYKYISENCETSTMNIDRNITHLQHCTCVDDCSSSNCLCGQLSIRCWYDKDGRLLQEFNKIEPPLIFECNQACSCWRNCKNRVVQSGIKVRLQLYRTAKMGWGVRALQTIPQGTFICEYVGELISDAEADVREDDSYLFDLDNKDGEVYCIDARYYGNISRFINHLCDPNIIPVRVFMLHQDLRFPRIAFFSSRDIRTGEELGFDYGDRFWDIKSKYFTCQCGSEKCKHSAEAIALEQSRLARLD
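G9a (20 nM) preincubated 15 min RT with compounds, then 500 nM biotinylated H3K9 peptide and 20 uM SAM added; 2 h RT reaction. Monomethyl-H3K9 product detected by AlphaScreen with anti-H3K9me1 antibody, streptavidin donor and anti-rabbit IgG acceptor beads.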
BAZ2B block – qHTS Assay for Inhibitors of BAZ2B. Bromodomain adjacent to zinc finger domain protein 2B (Homo sapiens), Q9UIF8. AlphaScreen BAZ2B-H3K14Ac peptide displacement. Potency, µM (top dose mostly 114 µM), for the others: at the highest dose activity change, negative = inhibition, most hits filed as inhibitors. 360,000 compounds, 4.4% hits. AID 504333, 2011; also: % is scaled to controls: 0 for no effect and ±100 for the full control effect; nearly all actives have a fitted effect of over 60% in size
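Multi-concentration screen (max 110 uM) measuring displacement of acetylated histone H3 peptide from BAZ2B by AlphaScreen, using 50 nM protein, 50 nM peptide and 10 ug/mL streptavidin donor plus Ni-chelate acceptor beads.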
L3MBTL1 inh – qHTS Assay for the Inhibitors of L3MBTL1; AlphaScreen L3MBTL1–H3K9me1 peptide binding; 230,000 compounds, 0.66% hits; Potency, µM (series often up to 57.1 µM), for inactives: at the top dose activity, negative = inhibition, usual class: inhibitors; Lethal(3)malignant brain tumor-like protein 1 (Homo sapiens), Q9Y468; also: % is scaled to controls: 0 for no effect and ±100 for the full control effect; nearly all actives have a fitted effect of over 60% in size
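Read-out is AlphaScreen signal from streptavidin donor and nickel chelate acceptor beads (10 ug/mL final each) bridging L3MBTL1 (50 nM) and biotinylated K9-monomethylated H3(1-15) peptide (75 nM), after 30 min compound exposure at room temperature.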
* hit, by the source's call; ? = inconclusive; / = no result given; [ ] = remark or other dose. Compounds with a hit are over-represented: about 12% of the library has one in this group of screens. Calls follow the shape of the dose curve; as a rule, active = well fitted curve in the direction sought with a large enough effect; inconclusive = small, poorly fitted or top-dose-only effect, or another doubt; inactive = no such curve, though single readings can be large; an effect the other way counts as inactive or inconclusive. Potency is read from the fitted curve at half-maximal effect.

SMILES	HP1b binding inh	JMJD2A Tudor inh	Sfp PPTase inh	G9a block	BAZ2B block	L3MBTL1 inh
COc1ccc2[nH]cc(C(=O)CNc3nc(C)cs3)c2c1	-0.9%	-4.6%[11.4 µM]	-8.5%	?	50.1µM*	-5.5%
CN(C)c1ccc(C=C2C(=O)OC(C)(C)OC2=O)cc1	24.8%	-9.0%	-10.6%	?	-31.3%	/
CCN(CC)S(=O)(=O)c1ccc2c(c1)[nH]c(=S)n2CC	-3.6%	-15.9%	56.2µM*	7.94µM*	/	6.4%
CC(C)COc1ccc(C(=O)Nc2ccc(S(=O)(=O)Nc3ncccn3)cc2)cc1	25.4%	-15.0%	/	-3.4%[59 µM]	0.1%	/
O=C(COc1cccc2ccccc12)N1CCN(c2ccccc2)CC1	2.9%	?	?	?	-2.7%	/
Brc1ccc(-c2noc(COc3ccc4c(c3)CCC4)n2)o1	-10.5%	199.3%	-11.9%	22.4µM*	56.2µM*	-5.3%
CSCC[C@H](NC(=O)[C@H](Cc1ccccc1)NC(=O)[C@H](Cc1cnc[nH]1)NC(=O)CNC(=O)[C@@H](NC(=O)[C@H](C)NC(=O)[C@H](Cc1c[nH]c2ccccc12)NC(=O)[C@H](CC(C)C)NC(=O)[C@H](CC(N)=O)NC(=O)CN)[C@@H](C)O)C(N)=O	/	/	-3.3%	/	/	/
NS(=O)(=O)c1ccc(-c2ccc(/C=N/NC(=O)c3ccccc3O)o2)cc1	38.2%	-12.9%	-25.2%	/	-3.8%	/
CCCCC(CC)C(=O)Nc1ccc(S(=O)(=O)Nc2nccs2)cc1 (stereo not given)	1.4%	-15.0%	4.2%	?	-28.1%	/
COc1ccc(NC(=O)CN2CCN(CC(=O)Nc3ccccc3Cl)CC2)cc1	39.6%	-14.3%	1.8%	/	-7.3%	3.0%
S=C(c1ccc2c(c1)OCO2)N1CCCCCC1	8.8%	-14.9%	-28.6%	50.1µM*	3.3%	/
Cc1ccc(C)c(NC(=O)CCN2CCc3ccccc3C2)c1	29.3%	-15.1%	6.1%	50.1µM*	-38.7%	-2.5%
CCN(C(=S)Nc1cccnc1)c1cccc2ccccc12	-11.1%	-27.1%	22.4µM*	?	?	-7.8%[11.4 µM]
CCOC(=O)C1=C(c2ccccc2)NC(N)=NC1c1ccc(OCc2ccc(Cl)cc2)c(OC)c1 (stereo not given)	-17.0%[57 µM]	?	31.6µM*	-44.4%[59 µM]	?	?
O=C(NCc1ccco1)c1ccc(S(=O)(=O)N2CCOCC2)cc1	?	?	20µM*	12.6µM*	79.4µM*	35.5µM*
COc1ccc(-c2n[nH]c(=S)n2CC(C)C)cc1	6.6%	3.98µM*	3.0%	1µM*	-0.5%	/
CCCCC/C=C\C/C=C\C/C=C\C=C\[C@@H](O)CCCC(=O)O	/	/	5.5%	28.5%[59 µM]	/	/
CCOc1cc([C@@H]2C[C@H]3CN(c4ccccc4)C(=O)[C@]34CCCN24)ccc1OC	16.9%	-6.8%	-7.5%	50.1µM*	-18.2%	-11.4%
COc1cccc(C2C(C#N)=C(N)SC(c3ccccc3)C2[N+](=O)[O-])c1 (stereo not given)	-12.9%	?	16.5%	?	50.1µM*	-26.6%
Cn1cccc1C(=O)NCC1COc2ccccc2O1 (stereo not given)	-8.0%	-31.0%	/	50.1µM*	-31.5%	-5.9%
COC(=O)c1c(NC(=O)Nc2ccc(Cl)cc2)sc(C)c1C	13.6%	-12.6%	-2.6%	5.4%[59 µM]	-1.3%	/
CCc1ccc2c(-c3cccc(Cl)c3)nc(=O)n(CC)c2n1	/	/	-25.5%	-20.6%[59 µM]	/	/
COc1cc(CC(CC(=O)O)CC(C)OCc2ccccc2)cc(OC)c1 (stereo not given)	22.7%	13.8%	6.1%	1.41µM*	10.7%	3.6%
CCOC(=O)c1ccc(NC(=O)CSc2nc3ncc(Br)c(C)c3[nH]2)cc1	12.1%	-0.3%	/	-3.2%[59 µM]	1.7%	/
C#CCOCCOCCOCCNc1nc(N2CCN(C(=O)[C@H](CCCN=C(N)N)n3cc(C(N)[C@@H](C)CC)nn3)CC2)nc(N2CCN(C(=O)[C@H](CCC(=O)O)n3cc([C@@H](N)CC(N)=O)nn3)CC2)n1 (stereo not given in full)	13.9%	50.1µM*	/	/	/	-6.0%
SMILES	HP1b binding inh	JMJD2A Tudor inh	Sfp PPTase inh	G9a block	BAZ2B block	L3MBTL1 inh
CCOc1ccccc1NC(=O)c1nc(S(=O)(=O)Cc2ccccc2)ncc1Cl	4.0%[57 µM]	-29.3%	-9.0%	39.8µM*	-29.8%	/
CCN1CCN(CCCN(Cc2ccco2)C(=S)Nc2cc(Cl)ccc2C)CC1	4.4%	-8.2%	-86.6%	28.2µM*	-8.7%	17.3%
O=C(COc1ccccc1)NCC(=O)N/N=C/c1ccc(O)cc1O	9.3%	-31.7%	7.0%	44.6%[59 µM]	-11.9%	/
O=C(CCS(=O)(=O)c1ccc(Br)cc1)NCc1cccs1	50.1µM*	35.5µM*	1.6%	?	50.1µM*	/
COc1ccc(C2c3c(oc4ccccc4c3=O)C(=O)N2c2nc(C)c(C)s2)cc1 (stereo not given)	33.3%	-13.4%	/	9.3%[59 µM]	?	/
O=C(NCc1ccc2c(c1)OCO2)c1ccc2c(c1)N(Cc1ccccc1F)C(=O)c1ccccc1S2=O (stereo not given)	17.2%	-21.2%	/	2.9%[59 µM]	-18.4%	/
CCOC(=O)c1ccc(NC(=S)N(CCCN2CCN(CC)CC2)Cc2ccco2)cc1	-2.6%	-28.8%	-1.0%	-39.7%	-12.5%	4.7%
OCCNCc1cccc(-c2ccccc2)c1O	18.7%	-9.7%	/	/	/	/
CCc1ccc(-c2nc(SCC(=O)NC3CC3)n[nH]2)cc1	2.4%	-6.2%	/	44.7µM*	10.5%	0.7%
C/C(CC(C)C)=N\Nc1ccc(S(N)(=O)=O)cc1[N+](=O)[O-]	-7.7%	?	-0.4%	?	/	/
S=C(NCCN1CCOCC1)N/N=C/c1cccs1	30.3%	-26.8%	-1.5%	30.7%[2.33 µM]	-11.0%	/
COc1ccc(/C=N/Nc2cc(N3CCOCC3)ncn2)c(OC)c1	46.3%	-15.8%	-6.4%	/	4.6%	6.6%
CS(=O)(=O)N1CCC[C@@]2(CCN(Cc3ccc(C#N)cc3)C2)C1	/	/	16.0%	3.6%[12.7 µM]	/	/
O=C(Nc1cc(C(F)(F)F)ccc1Cl)c1cc(-c2cccs2)nc2ccccc12	33.1%	-3.5%	/	3.9%[59 µM]	-0.7%	/
CCOc1ccc(Nc2nc(NCC3CCCO3)c3ccccc3n2)cc1 (stereo not given)	2.3%	?	35.5µM*	39.8µM*	31.6µM*	/
CCCC1(c2ccccc2)NC(=O)N(CC(=O)N(C)Cc2c(F)cccc2Cl)C1=O (stereo not given)	-11.6%	25.1µM*	10.5%	18.0%[59 µM]	-13.0%	/
Cc1nc2sc(C(c3ccco3)N3CCN(c4ccccc4F)CC3)c(O)n2n1 (stereo not given)	9.6%	-17.9%	-9.1%	44.7µM*	-30.4%	-0.6%

Bioassay records from PubChem.
